Source: PubChem
NadD inh = blocks S. aureus nicotinate mononucleotide adenylyltransferase. 360,000 compounds, 0.78% hits. AID 602399. inhibition, % at 20 µM. purified NadD enzyme, colorimetric absorbance read-out; in the data active = inhibition above about 26%
Vif imaging = blocks HIV Vif function. HEK293T cells, Vif self-association by quenched fluorescence, imaging, 24 h. AID 602346. inhibition, % at 7.49 µM. 340,000 compounds, 0.35% hits; in the data active = inhibition above about 50%, passing the limit was not always enough; inconclusive = no clear call, values can overlap the other calls; inactive = below about 31%
SKN-1 block = C. elegans SKN-1 inhibition. C. elegans VP596 Pgst-4::GFP/RFP ratio, acrylamide-induced, 24 h. inhibition, % at 21.8 µM. 360,000 compounds, 0.49% hits. AID 624304;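 active = interference check ratio from 0.5 to 1.5 plus GFP to RFP signal ratio inhibition reaching or exceeding a fixed threshold, cut at about 30% in these data, passing the limit was not always enough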
SMARCA2 activ = increases SMARCA2 function in MMTV reporter cells; AID 652017; 370,000 compounds, 1% hits; activation, % at 9.1 µM; MG213 cells, MMTV-luciferase reporter, dexamethasone, overnight; in the data active = activation above about 7.8%;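 note: 0% = vehicle wells and 100% = reference activator wells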
GRIN3A LBD mod = modulators (binders) of human NR3A ligand-binding domain; 340,000 compounds, 2.5% hits; AID 1259313; Tm shift relative to glycine control, % at 25 µM; NR3A LBD differential scanning fluorimetry, Tm shift; 0% = protein alone, 100% = glycine-bound protein;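 active = melting temperature shift of at least 10% of the positive control shift, at one fixed dose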
esBAF inh = SWI/SNF esBAF complex inhibition; mouse ES cells, Bmi1-luciferase knock-in reporter, 24 h; 100% = twice the neutral-well signal; reporter increase, % at 12.5 µM; 350,000 compounds, 2% hits; AID 602393; in the data active = activation above about 40%; inconclusive = no clear call, values can overlap the other calls;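 note: 0% = median of the plate's neutral control wells and 100% = double that signal; a rise in the Bmi1 reporter signal indicates esBAF inhibition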
The depositor's hits bear a star; ? = inconclusive; · = no result given. Hits are enriched below; roughly 5.2% of the tested compounds scored in any of these assays.

SMILES	NadD inh	Vif imaging	SKN-1 block	SMARCA2 activ	GRIN3A LBD mod	esBAF inh
Cc1cc(C)c2c3c(sc2n1)C1(CCSCC1)C(C#N)=C(N)O3	12	-2	25	1	16*	26
CO[C@H]1CN(C)C(=O)c2ccc(NC(=O)c3cnccn3)cc2OC[C@H](C)N(C(=O)C2CC2)C[C@@H]1C	·	·	·	·	·	-2
NC(=O)c1nsc(C(=O)N(c2cccc(F)c2)C(C(=O)NC2CCCC2)c2ccc(O)cc2)c1N (stereo not given)	1	91*	-14	-1	-1	6
Oc1cc(O)cc(-c2cc3ccc(O)cc3o2)c1	3	3	13	-1	16*	-27
Cc1cc(NC(=O)CSc2nc3ccccc3c(=O)n2CCCC(=O)NCc2ccccc2)n[nH]1	6	7	-12	-2	0	0
O=C(/C=C\Nc1ccc(Br)cc1)c1cccnc1	-2	2	86*	3	-1	·
O=C(N[C@@H]1CC[C@H](CCNS(=O)(=O)Cc2ccccc2)O[C@@H]1CO)c1cnccn1	·	·	·	·	·	-2
C[C@@H]1CN([C@H](C)CO)C(=O)c2cc(NS(=O)(=O)c3cccs3)ccc2O[C@@H](C)CCCCO[C@@H]1CN(C)C(=O)C1CCCCC1	·	·	·	·	·	-3
O=C(Nc1ccc(N2CCOCC2)cc1)c1ccc(COc2ccccc2)cc1	2	-14	6	-3	4	-6
Fc1ccc(-c2cnn3c(-c4ccncc4)ccnc23)cc1	-1	-8	41*	5	1	·
COc1ccc(NS(=O)(=O)c2ccc3nc(COc4ccc(Cl)c(C)c4)[nH]c3c2)cc1	23	0	10	-2	29*	·
Cn1cc(Cl)c(C(=O)N/N=C/c2ccc3c4c(cccc24)CC3)n1	2	16	-2	·	-3	63*
CCN(CC(=O)Nc1ccc(NC(C)=O)cc1)C(=O)/C=C/c1cn(-c2ccccc2)nc1-c1ccc(F)cc1	-5	11	11	0	14*	·
CC(C)c1ccc(S(=O)(=O)/N=C2\C=C(NS(=O)(=O)c3ccccc3)C(=O)c3ccccc32)cc1	41*	-2	14	-4	1	-11
COc1ccc(NS(=O)(=O)c2cc(NC(=O)[C@@H](NC(=O)c3ccccc3)C(C)C)ccc2C)cc1	1	1	6	-5	13*	·
CC(=O)Nc1nc(C)c(-c2csc(Nc3cccc([N+](=O)[O-])c3)n2)s1	27	-3	-10	0	1	3
C[C@@H]1CCCCO[C@@H](CN(C)S(=O)(=O)c2cn(C)cn2)[C@@H](C)CN([C@H](C)CO)C(=O)c2cc(NC(=O)Nc3ccccc3)ccc2O1	·	·	·	·	·	-6
Cc1ccc2c(c1)C(=O)CCN2	-5	51*	7	-2	-1	3
O=C(CSc1nc2ccccc2c(=O)n1-c1ccccc1)c1c[nH]c2ccccc12	19	3	9	-1	18*	·
Brc1cc(Br)c2nc(-c3cccs3)ccc2c1	9	·	58*	4	3	?
Cc1ccc(-c2cc(N)n3nc(-c4ccc(C)cc4)cc3n2)cc1	4	-9	6	1	27*	-1
O=C(Nc1nc(=O)c2ccccc2s1)c1ccc(Cl)cc1	2	3	-5	3	1	22
O=C(CSc1nncs1)NCc1ccc(F)cc1	-7	51*	-1	0	-2	·
CC(C)NC(=O)N(C)C[C@H]1OCCCC[C@@H](C)Oc2ccc(NC(=O)c3ccncc3)cc2C(=O)N([C@@H](C)CO)C[C@H]1C	·	·	·	·	·	6
CCCOc1ccc2cc(-c3ccccn3)c(=O)oc2c1	-3	13	45*	1	-1	-75
SMILES	NadD inh	Vif imaging	SKN-1 block	SMARCA2 activ	GRIN3A LBD mod	esBAF inh
C[C@@H]1CN([C@@H](C)CO)S(=O)(=O)c2ccc(C3=CCCC3)cc2O[C@H]1CN(C)C(=O)C1CCCCC1	·	·	·	·	·	3
Cc1ccc(C2=N/C(=C/N3CCOCC3)C(=O)O2)cc1	0	7	26	1	-1	52*
C[C@H]1CN([C@@H](C)CO)C(=O)c2cccc(NC(=O)c3ccncc3)c2O[C@@H]1CN(C)S(=O)(=O)c1cn(C)cn1	·	·	·	·	·	-1
Cc1cccc(-n2nc3c(c2NC(=O)c2ccc(S(=O)(=O)N4CCOCC4)cc2)CSC3)c1C	7	-1	-4	-2	-1	-3
Cc1cc(C(=O)N/N=C/c2cccc(OC(=O)c3cccc(Br)c3)c2)n[nH]1	14	1	-3	-2	0	·
CC(=O)Nc1ccc(N=Nc2ccccc2)cc1[N+](=O)[O-]	-9	1	35	-1	-3	56*
COc1cc(C(=O)NCCOc2ccccc2C)c(Br)c(OC)c1OC	-10	-11	6	1	1	·
